Calls of active or inactive are those of the source. Where a call stands in place of a potency, no number is given. Calls come from the whole dose curve; as a rule, active = well fitted activation curve with a large enough effect; inconclusive = small, poorly fitted or top-dose-only effect; inactive = flat fitted curve, though single readings scatter.
assay: Confirmation and Secondary Assay for Modulators of Hemoglobin Beta Chain Splicing at IVS2 705 locus (AID 930); details: HeLa EGFP-705 splicing reporter, GFP fluorescence, 48 h; series mostly up to 46.1 µM
Excerpt: NIH Chemical Genomics Center [NCGC] NIH Molecular Libraries Screening Centers Network [MLSCN] MLSCN Grant: 1 X01 MH080684-01 PI Name: Dr. Ryszard Kole NCGC Assay Overview: Modulation of Alternative Splicing as Therapy Abnormal splicing is associated with a number of diseases, including cancer and genetic diseases such as cystic fibrosis, muscular dystrophy and beta-thalassemia. Alteration of disease associated splicing patterns provides a promising target for treatment. […] Mutations in the second intron of the b-globin gene at positions 654 or 705 are clinically relevant and cause mis-splicing which results in an out of frame gene product. […] EGFP-705 HeLa Cells as screen system. HeLa cell lines were stably transfected with a construct in which the EGFP (enhanced green fluorescent protein) cDNA was interrupted by the second intron of the beta-globin gene (IVS2-705). The ISV2 intron contains mutations which cause mis-splicing of EGFP and premature termination of EGFP which results in a nonfluorescent protein product. […] Expression of the transgene was driven by the CMV promoter. We concluded that a low molecular weight compound, which restored correct splicing of intron 2 would also generate functional EGFP protein, resulting in a fluorescent signal. Thus, the HeLa cells that express the EGFP-705 construct can be used for validation of splice site specificity of compounds identified in primary screening of the ISV2 654 construct.
NCGC Assay Protocol Summary: Confirmatory Screening. Freshly thawed HeLa EGFP-705 cells were seeded in 5 ul of optimem media (Invitrogen) containing 2 % fetal calf serum (Hyclone) and 1x penicillin/streptomycin (Invitrogen) at a concentration of 500 cells per well in 1536-well plates. Cells were incubated overnight at 37C in 5% CO2. The next day, cells were treated with DMSO, 500 nM antisense ISV2 654 PNA control oligo, or library compound and allowed to grow at 37C in 5% CO2 for 2 days. The PNA oligo blocked the mutation site in the intron and allowed proper (wild type) splicing to occur, resulting in full length EGFP expression and also allowed for optimization of the assay parameters. Plates were read in the Acumen Explorer (TTP Labtech) using 488 nm laser excitation and 500-520 nm emission PMT filter in a 1 x 8 uM capture mode. Fluorescnet objects ranging in size from 5 to 250 uM were measured and the total peak GFP intensity for each well was used for data analysis. Keywords: Thalassemia, beta-thalassemia, beta-globin, EGFP, ISV2 654, ISV2 705, SSO, PNA, antisense, splicing, MLSMR, MLSCN, NIH Roadmap, qHTS, NCGC
Potency is the fitted concentration of half-maximal effect.

| Compound | Potency |
| --- | --- |
| CNC(=O)O/N=C/C(C)(C)SC | inactive |
| COc1cc(C2c3cc4c(cc3C(OC(C)=O)[C@H]3COC(=O)C23)OCO4)cc(OC)c1OC (stereo not given in full) | inactive |
| COc1cc2c(cc1O)CCNC2C (stereo not given) | inactive |
| CC(=O)Oc1ccc(Cl)c2cccnc12 | inactive |
| CC1(C)C(O)CC(O)[C@]2(C)C1CC(=O)[C@]1(C)C2CC[C@@]2(C)C(c3ccoc3)OC(=O)C3OC321 (stereo not given in full) | inactive |
| CC1(C)N([O-])[N+](=O)C1(C)Br (stereo not given) | inactive |
| CC(=O)CC1CCCCN1 (stereo not given) | inactive |
| CCN1C[C@]2(COC)C(O)C[C@H](OC)[C@@]34C5C[C@]6(O)C(OC)C(O)[C@](OC(C)=O)(C5C6OC(=O)c5ccccc5)C(C(OC)C23)C14 (stereo not given in full) | inactive |
| CC(=O)OC1C[C@H](O[C@@H]2C(O)C[C@H](O[C@@H]3C(O)C[C@@H](OC4CC[C@]5(C)C(CCC6C5CC(O)[C@@]5(C)C(C7=CC(=O)OC7)CC[C@@]65O)C4)OC3C)OC2C)O[C@H](C)[C@H]1O[C@H]1OC(CO)C(O)C(O)C1O (stereo not given in full) | inactive |
| CC(N)C(O)c1ccc(O)c(O)c1 (stereo not given) | inactive |
| CCC1/C=C/C=CCC(C)C(O)[C@@](C)(O)C(=O)C(C)C(O)C(C)C(=O)C(C)C(O)C(C)C=CC(=O)O[C@H]2C(C)C(CC1)O[C@]1(CCC(C)C(CC(C)O)O1)C2C (stereo not given in full) | inactive |
| CC1(C)C(O)CC(O)[C@]2(C)C1CC(O)[C@]1(C)C2CC[C@@]2(C)C(c3ccoc3)CC3OC312 (stereo not given in full) | inactive |
| COc1c2c(cc3c1OCO3)CC[N+](C)=C2 | inactive |
| CC1C(=O)OC2O[C@]3(C)CC[C@H]4C(C)CCC1[C@]24OO3 (stereo not given in full) | inactive |
| COc1cc(C2c3cc4c(cc3C(O)C3COC(=O)C23)OCO4)cc(OC)c1O (stereo not given) | inactive |
| O=c1cccc2n1CC1CNCC2C1 (stereo not given) | inactive |
| CNC(C)[C@@H](O)c1ccccc1 (stereo not given in full) | inactive |
| NC(CO)Cc1ccccc1 (stereo not given) | inactive |
| C/C=C(\C)C(=O)OC1CC(OC(C)=O)[C@@]2(C(=O)OC)COC3C2[C@@]12CO[C@](O)(C(=O)OC)C2[C@](C)(C12OC1(C)C1CC2OC2OC=C[C@]21O)C3O (stereo not given in full) | inactive |
| c1ccc2c(c1)[nH]c1cnccc12 | inactive |

| Compound | Potency |
| --- | --- |
| CCN1C[C@@]2(OC(=O)c3ccccc3NC(C)=O)CCC(OC)[C@@]34C5CC6C(OC)C[C@@](O)(C(CC23)[C@@H]14)C5(O)C6OC (stereo not given in full) | inactive |
| COP(=S)(OC)Oc1ccc([N+](=O)[O-])cc1 | inactive |
| CCC(C)C(=O)OC1C(O)C2C(CN3CC(C)CCC3[C@]2(C)O)C2C[C@]34O[C@@]5(O)C(OC(=O)C(C)(O)C(C)O)CCC3(C)C5C(OC(C)=O)C(OC(C)=O)C4[C@@]21O (stereo not given in full) | inactive |
| N#C/C(=C\c1cccc(O)c1)C(=O)O | inactive |
| O=C(O)COc1ccc(Cl)cc1Cl | inactive |
| CC(=O)OC1CC(OC(C)=O)[C@]2(C)C(CC(OC(C)=O)[C@]3(C)C2CC[C@@]2(C)C(c4ccoc4)C(=O)C4O[C@]432)C1(C)C (stereo not given in full) | inactive |
| O=C1C=CC(=O)c2c(O)cccc21 | inactive |
| CC1OC(O[C@@H]2C(O)CC(O[C@@H]3C(O)C[C@@H](OC4CC[C@]5(C)[C@H](CC[C@H]6[C@@H]5CC[C@]5(C)C(C7=CC(=O)OC7)C(O)C[C@@]65O)C4)OC3C)OC2C)CC(O)C1O (stereo not given in full) | 1 µM (active) |
| COC1=CC2C3Cc4ccc(OC)c(O)c4[C@]2(CCN3C)CC1=O (stereo not given in full) | inactive |
| CC(C)c1cc2c(c(O)c1O)[C@]1(C(=O)O)CCCC(C)(C)C1CC2 (stereo not given in full) | inactive |
| CC(C)(C#N)O[C@H]1OC(CO)C(O)C(O)C1O (stereo not given in full) | inactive |
| C[C@@]12CCC3C(CC[C@@H]4CC(O)CC[C@@]34C)C1CCC2O (stereo not given in full) | inactive |
| O=C(O)c1nn(Cc2ccc(Cl)c(Cl)c2)c2ccccc12 | inactive |
| C[C@@]12CCC(O)C[C@H]1CCC1C2CC[C@]2(C)C(=O)CCC12 (stereo not given in full) | inactive |
| N#CC(O[C@@H]1OC(COC2OC(CO)C(O)C(O)[C@@H]2O)C(O)C(O)C1O)c1ccccc1 (stereo not given in full) | inactive |
| CC(=O)OC1CC[C@@]2(C)C3CC[C@]4(C)C(=O)CCC4C3CC[C@H]2C1 (stereo not given in full) | inactive |
| CC(=O)OC1C2C(OC(=O)Cc3ccccc3)C(C)CC2(OC(C)=O)C(=O)/C(C)=C/C2C(CC[C@@]13CO3)C2(C)C (stereo not given in full) | inactive |
| COc1c(CC=C(C)C)c2c(c3oc(=O)c(-c4ccc(O)cc4)c(O)c13)C=CC(C)(C)O2 | inactive |
| CCC(=O)Nc1ccc(Cl)c(Cl)c1 | inactive |
| CC1O[C@@H](OC2CC[C@@]3(C=O)C4CC[C@]5(C)C(C6=CC(=O)OC6)CC[C@@]5(O)C4CC[C@]3(O)C2)C(O)C(O)C1O (stereo not given in full) | inactive |

Source: PubChem BioAssay (NCATS)
